# HTT aggregate: qHTS Multiplex Assay to Identify Dual Action Probes in a Cell Model of Huntington: Aggregate Formation (GFP); Potency, µM (highest dose often 46.1 µM), hits mostly inhibitors; PC12 HttQ103-GFP aggregates, Acumen cytometry, 40 h; actives 1.1% (n = 220,000); active = well fitted curve in the direction sought with a large enough effect; inconclusive = small, poorly fitted or top-dose-only effect, or another doubt; inactive = no such curve, though single readings can be large; an effect the other way counts as inactive or inconclusive; note: nearly all actives have a fitted effect of over 60% in size
#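 Using laser scanning cytometry, GFP-positive aggregates were counted after lysis of PC12 cells induced with 100 nM tebufenozide to express HTT exon 1 Q103–GFP. Compounds were tested in titration.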
# KDM4E inh: qHTS Assay for Inhibitors of Human Jumonji Domain Containing 2E (JMJD2E); actives 1.6% (n = 230,000); Lysine-specific demethylase 4E (Homo sapiens), B2RXH2; JMJD2E catalytic domain, FDH-coupled NADH fluorescence (FDH is formaldehyde dehydrogenase); Potency, µM (top dose mostly 57.1 µM), hits mostly inhibitors; note: nearly all actives have a fitted effect of over 50% in size
# HTT ATP protect: qHTS Multiplex Assay to Identify Dual Action Probes in a Cell Model of Huntington: Cytoprotection (ATP); PC12 HTT-Q103 induced, cytoprotection, ATP luminescence, 40 h; Potency, µM (titrated, usually from 56.4 µM), usual class: activators; actives 0.14% (n = 230,000); AID 1471, 2008; active = well fitted curve in the direction sought with a large enough effect; inconclusive = small, poorly fitted or top-dose-only effect, or another doubt; inactive = no such curve, though single readings can be large; an effect the other way counts as inactive or inconclusive; note: nearly all actives have a fitted effect of over 45% in size
#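 Readout: ATPlite luminescence (ATP level). Model: stable PC12, inducible Htt exon1 Q103-GFP. Inducer: tebufenozide, 100 nM final. Compounds: dose series. No G418 in medium.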
# HPGD inh: qHTS Assay for Inhibitors of HPGD (15-Hydroxyprostaglandin Dehydrogenase). 15-hydroxyprostaglandin dehydrogenase [NAD(+)] (Homo sapiens), P15428. purified HPGD, NADH fluorescence kinetic, PGE2 substrate. Potency, µM, most hits filed as inhibitors. actives 4.3% (n = 150,000). AID 894, 2007
#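 20 nM HPGD preincubated 15 min at room temperature with compound in 50 mM Tris-HCl pH 8, 0.01% Tween 20. Started with 1 mM NAD+ and 30 uM prostaglandin E2; NADH fluorescence (360/450 nm) read 5 times over 30-s intervals, last minus first.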
# CBFb RUNX1 block: qHTS Assay for Compounds Blocking the Interaction Between CBF-beta and RUNX1 for the Treatment of Acute Myeloid Leukemia; AlphaScreen CBFb-His/RUNX1-biotin binding, biochemical; Runt-related transcription factor 1 (Homo sapiens) + Core-binding factor subunit beta …; 230,000 tested, under 10 active; AID 1477, 2009; Potency, µM (highest dose often 59.8 µM), usual class: inhibitors; active = well fitted curve in the direction sought with a large enough effect; inconclusive = small, poorly fitted or top-dose-only effect, or another doubt; inactive = no such curve, though single readings can be large; an effect the other way counts as inactive or inconclusive
# Target sequence (Q01196 whole entry, looked up): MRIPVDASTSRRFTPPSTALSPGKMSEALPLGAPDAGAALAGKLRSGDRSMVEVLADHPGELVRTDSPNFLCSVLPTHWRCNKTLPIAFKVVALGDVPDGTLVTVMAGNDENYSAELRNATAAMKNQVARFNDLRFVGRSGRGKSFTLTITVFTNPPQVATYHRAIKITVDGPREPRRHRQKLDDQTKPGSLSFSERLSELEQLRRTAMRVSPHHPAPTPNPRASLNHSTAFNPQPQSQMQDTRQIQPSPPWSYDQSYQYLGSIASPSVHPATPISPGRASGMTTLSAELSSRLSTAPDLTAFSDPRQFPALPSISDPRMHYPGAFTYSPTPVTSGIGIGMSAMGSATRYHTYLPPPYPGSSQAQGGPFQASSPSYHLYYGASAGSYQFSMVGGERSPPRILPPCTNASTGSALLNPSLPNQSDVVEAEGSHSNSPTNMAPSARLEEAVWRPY
# Target sequence (Q13951 whole entry, looked up): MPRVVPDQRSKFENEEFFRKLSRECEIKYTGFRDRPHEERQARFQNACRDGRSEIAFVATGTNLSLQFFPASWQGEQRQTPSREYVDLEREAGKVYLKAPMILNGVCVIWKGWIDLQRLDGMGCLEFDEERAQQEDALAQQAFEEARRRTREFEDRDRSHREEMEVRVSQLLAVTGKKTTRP
#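 CBFb-His/RUNX1-biotin, 30 nM each, preincubated 20 min RT; compound 15 min RT; Ni + streptavidin beads 50 ng each, 90 min RT; AlphaScreen read.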
# ALDH1A1 block: qHTS Assay for Inhibitors of Aldehyde Dehydrogenase 1 (ALDH1A1). Purified ALDH1A1, NADH fluorescence, propionaldehyde substrate. AID 1030, 2008. actives 7.3% (n = 220,000). Potency, µM (titrated, usually from 75.3 µM), actives largely listed as inhibitors. Aldehyde dehydrogenase 1A1 (Homo sapiens), P00352
# A number is an active result; – = inactive; ? = inconclusive; · = no result shown; [ ] = remark or other dose. A selection: hits, their analogues and other compounds. The true share with any hit is near 9.8%. Unless noted, calls come from the whole dose curve; as a rule, active = well fitted inhibition curve with a large enough effect (not every such curve was filed as active); inconclusive = small, poorly fitted or top-dose-only effect, or another doubt; inactive = no such curve, though single readings can be large or run the other way.
SMILES,HTT aggregate,KDM4E inh,HTT ATP protect,HPGD inh,CBFb RUNX1 block,ALDH1A1 block
COC(=O)C1C(O)=C(C=Nc2ccc3ccccc3c2)C(=O)CC1(C)C (centres undefined),–,–,–,·,–,?
Cn1c(CSc2nnc(SCc3ccccc3)s2)nc2ccccc21,–,–,–,–,–,25µM
CCn1c(CNc2ccc(F)cc2)nnc1SCC(=O)Nc1ccc(OC)cc1,–,–,–[10 µM],–,–,–
CCOC(=O)c1ccc(NC(=O)C(C)NS(=O)(=O)c2ccc(OC)cc2)cc1 (centres undefined),–,–,–,?,–,14.1µM
CC(C)(C)c1cc(C(=O)/C=C/c2ccc(C(=O)O)cc2)cc(C(C)(C)C)c1,·,–,2.5µM,–,–,–
CC(C)(C)NC(=O)C(c1ccc(I)cc1)N(CCN1CCOCC1)C(=O)CCCNC(=O)c1ccccc1 (centres undefined),·,–,–,–,–,–
O=[N+]([O-])c1ccc2[nH]nc(-c3ccccc3)c2c1,–,–,–[0.074 µM],14.1µM,–,–
CCCCOc1ccc(CNC(=S)N/N=C/c2ccc(OC)c(OC)c2)cc1,–[9.22 µM],–,–,15.8µM,–,–
Cc1ccccc1OCC(=O)N1N=C(C(F)(F)F)CC1(O)C(C)(C)C (centres undefined),–,–,–[10 µM],–,–,14µM
Cc1ccc(C)c(N2CCN(C(=O)Nc3ccc4c(c3)N(C)C(=O)CS4)CC2)c1,22µM,–,–,·,–,–
CCCNC(=O)C/C(C)=N/NC(=O)COc1ccc(C)cc1Br,–,–,–[10 µM],?,–,–
O=C(c1ccc(CSc2ccc(Cl)cc2)cc1)N1CCCC1,–,–,·,·,–,?
Cc1ccc(S(=O)(=O)Nc2c(C)n(C)n(-c3ccccc3)c2=O)cc1C(=O)OCC(=O)N1CCCC(C)C1 (centres undefined),–,–,–,·,–,–
O=C(NCc1ccco1)c1cc(NS(=O)(=O)c2cccc([N+](=O)[O-])c2)ccc1O,–,–,–,·,–,11µM
O=C1c2ccccc2C(=O)N1CCSc1ncn[nH]1,–,–,–[1.9 µM],–,–,–
CCSc1nnc(-c2sc3nnc(-c4ccccc4)c(-c4ccccc4)c3c2N)o1,–,–,–,–,–,?
N#C/C(=C/c1ccc(N2CCCCC2)o1)C(=O)Nc1ccc(Cl)cc1,?,–,–[10 µM],–,–,–
CCOc1ccc(C(C)=O)cc1N1C(=O)C2C3C=CC(C3)C2C1=O (centres undefined),–,–,–,–,–,–
O=C(CSc1nnc2ccccn12)NNC(=O)c1ccc(F)cc1,–,?,–,·,–,–
Cc1cc(NC(=O)CN2CCCC(C)C2)no1 (centres undefined),–[9.22 µM],–,–[10 µM],·,–,–
CCOc1ccc2nc(NC(=S)N(C)C)sc2c1,–,–,–,14µM,–,25µM
Cc1ccc(/C=N/NC(=O)CSc2nc3ccccc3s2)o1,–,–,–[10 µM],14µM,–,11µM
Cc1cc(NC(=O)c2ccccc2)n(-c2ccccc2)n1,–[9.22 µM],–,–[10 µM],·,–,–
COc1cc(C)ccc1OCCOc1cc(C)ccc1Cl,–,–,–,2.2µM,?,?
COc1ccc(CCNC(=O)CCn2c(SCC#N)nc3ccccc3c2=O)cc1OC,–,–,–,–,–,20µM
SMILES,HTT aggregate,KDM4E inh,HTT ATP protect,HPGD inh,CBFb RUNX1 block,ALDH1A1 block
CC1=CC(=O)C=C(C)C1=NOc1ccc([N+](=O)[O-])cc1,?,–,–,·,–,–
CC(=O)c1cccc(NC(=O)N2CCCC2C(=O)Nc2cccc(C)c2)c1 (centres undefined),–,–,–[10 µM],–,–,–
O=C(O)c1ccc2c(c1)N(Cc1ccccc1)C(=O)c1ccccc1S2=O (centres undefined),–,–,–,–,–,–
Cc1ccc(CSCCNC(=O)CN(c2ccccc2)S(C)(=O)=O)cc1,–,?,–,·,–,–
CC1(C)Cc2ccccc2C(CSc2ccccc2C(=O)O)=N1,–[9.22 µM],–,–[10 µM],·,?,40µM
CC(=O)N1CCC(N(CCN2CCOCC2)C(=S)Nc2ccc(C)cc2C)CC1,–,–,–,·,–,–
O=C(O)c1ccc(Nc2ncnc3scc(-c4ccccc4)c23)cc1,–[9.22 µM],–,–[10 µM],·,–,?
c1ccc(CNCCNCc2ccccc2)cc1,–,·,–,·,–,·
O=C(Cn1c(=O)n(Cc2ccco2)c(=O)c2c3c(sc21)CCCC3)Nc1ccccc1,–,–,–[0.074 µM],–,–,?
CCN(C(=O)c1cccs1)c1nnc(-c2ccncc2)s1,–,–,–[1.9 µM],–,–,–
O=C(CSc1ccc(-c2ccco2)nn1)c1ccc(F)cc1,?,–,–[10 µM],?,?,3.2µM
N#CC(C(=O)c1ccccc1)=C1SCCS1,–[9.22 µM],–,–[10 µM],·,–,14µM
CCCCn1c(=O)[nH]c2nc3cc(N)ccc3nc2c1=O,–,–,–[10 µM],–,–,?
CC(=O)CSc1nnc2c3ccccc3nc(C(C)(C)C)n12,–,–,–,·,–,3.55µM
COc1cc(OC)cc(C(=O)NNC(=O)c2ccccn2)c1,11µM,?,–[10 µM],–,–,–
O=C(NCc1ccccc1Cl)C1CCN(c2cnccn2)CC1,–,?,–[10 µM],·,–,–
Cc1ccccc1N1CCN(S(=O)(=O)C[C@]23CCC(CC2NC(=O)[C@@H](N)CCS(C)(=O)=O)C3(C)C)CC1 (some centres undefined),·,–,·,–,–,–
Cc1ccc(C2C3=C(CC(C)(C)CC3=O)Nc3n[nH]c(C)c32)cc1 (centres undefined),–,?,–,?,–,?
COC(=O)Nc1ccc(S(=O)(=O)N2CCCCC2)cc1,–,–,–,–,–,–
O=C(Nc1cccnc1)c1ccc(N2CCCC2)c([N+](=O)[O-])c1,–,–,–,·,–,7.9µM
COc1ccc(S(=O)(=O)N2CCCCC2)cc1NS(=O)(=O)c1ccccc1F,–,–,–,·,–,?
O=S(=O)(Cc1ccccc1)NCC1CCCN(Cc2cccc3nonc23)C1 (centres undefined),–[9.22 µM],–,–[10 µM],·,–,10µM
Cc1noc(C)c1-c1nc(N(C)Cc2ccco2)c2ccccc2n1,·,·,–,·,·,?

# Screening data deposited in PubChem by National Center for Advancing Translational Sciences (NCATS).
